Test results taken from PubChem BioAssay AID748 (Sanford-Burnham Center for Chemical Genomics, 2007).
Hit rate of the full screen: of about 96,000 compounds, about 100 (0.1%) were called active.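 The calls were made as follows: active = displacement above 50% at 20 µM plus a fluorescence interference ratio under 1.5; inactive = the rest.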 The list comes from a sample in which actives are over-represented; it also holds similar structures and randomly drawn compounds. Results with a measured potency or affinity are listed apart.

molecular target: Bcl-2-like protein 10 (Homo sapiens) (UniProt Q9HD36); test: displacers of TR3 peptide from Bcl-B, primary screen, selectivity assay for Bfl-1 inhibitor project, biochemical, fluorescence polarization, FITC-TR3 peptide (AID 748); conditions: FP displacement of FITC-TR3 peptide from Bcl-B; at 20 µM; active compounds read high;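 also: plate controls were wells without compound for no effect and wells lacking Bcl-B protein for full effect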

| Structure (SMILES) | displacement |
| --- | --- |
| CC(=O)N1N=C(c2ccc3nccnc3c2)CC1c1ccccc1 (stereo unspecified) | 6% (inactive) |
| CCOC(=O)C1C(C#N)=C(N)OC(C)=C1c1ccncc1 (stereo unspecified) | 11.4% (inactive) |
| Cc1cc(C)nc(/N=C(\N)C2=C(O)CC(C)(C)CC2=O)n1 | -12.3% (inactive) |
| O=c1[nH]c(=O)n(C2CCCO2)cc1Br (stereo unspecified) | -6.3% (inactive) |
| COc1ccc(CNC(=O)COC(=O)c2cc(-c3ccco3)nc3ccccc23)cc1 | 42.9% (inactive) |
| COc1ccc(OCC(=O)Nc2cccc3cccnc23)cc1 | -0.2% (inactive) |
| CCS(=O)(=O)/N=C(\N)c1ccccc1 | 2.5% (inactive) |
| C=CCn1c(SCc2cc(=O)n3ccsc3n2)nc2scc(C3CC3)c2c1=O | -10.9% (inactive) |
| COc1cccc(OCC(=O)NC2CCCCC2)c1 | -1.4% (inactive) |
| CCOc1ccccc1N1CCN(C(=O)c2cc3c(s2)CCC3)CC1 | 0.5% (inactive) |
| COc1ccc(C2C(=O)N(C3CCCCC3)CC(=O)N2Cc2ccco2)cc1 (stereo unspecified) | -8.2% (inactive) |
| CCCn1c(CCC(=O)O)ccc1-c1cccs1 | 2.8% (inactive) |
| Cc1ccc(CC(=O)NC(C)CCc2ccccc2)cc1 (stereo unspecified) | 1% (inactive) |
| Cc1cccc(NC(=O)c2cc(-c3ccco3)nc3ccccc23)n1 | 41.4% (inactive) |
| COc1cccc(C(=O)NC2CC3CCCC(C2)N3CC(=O)Nc2ccc(N(C)C)cc2)c1 (stereo unspecified) | 7.7% (inactive) |
| CC(C)Cn1c(N2CCN(C(=O)c3cccs3)CC2)nc2ccccc21 | -1.5% (inactive) |
| O=C(c1ccc(N2CCNCC2)cc1)c1cccnc1 | -3.4% (inactive) |
| Cc1cc(=O)n2c3c(cccc13)CCC2 | -9.7% (inactive) |
| COc1ccc(/C=N/NC(=O)COc2ccccc2-c2ccccc2)cc1 | -6.4% (inactive) |
| O=C1CCSc2cccc3cccc(c23)N1 | -2.2% (inactive) |
| Cc1cc(C)cc(NC(=O)Cn2cc3c(n2)CCCCC3)c1 | 2.8% (inactive) |
| CC(=O)Nc1ccc(NC(=O)Cn2cc3c(n2)CCCC3)cc1 | -10.4% (inactive) |
| CC(=O)Nc1ccc(S(=O)(=O)NC2=C(N3CCN(c4ccc(F)cc4)CC3)C(=O)c3ccccc3C2=O)cc1 | 30.5% (inactive) |
| Cc1cc(C)n(-c2ccc(C(=O)Nc3ccc4c(c3)OCO4)cc2)n1 | -4.8% (inactive) |

| Structure (SMILES) | displacement |
| --- | --- |
| Cc1cccc(OCCCC(=O)O)c1 | -8.7% (inactive) |
| Cc1cccc(NC(=O)CSc2nnc(-c3ccco3)o2)c1C | 7.2% (inactive) |
| Cn1c(C(C#N)C(=O)c2ccco2)nc2ccccc21 (stereo unspecified) | 13.4% (inactive) |
| Cc1cc(-c2nnc(-c3cc4ccccc4oc3=O)o2)c(C)n1-c1ccccc1 | 2.6% (inactive) |
| O=c1[nH]c(NC2CCCCC2)nnc1Cc1ccccc1 | -7% (inactive) |
| CSc1nc(C)cc(NC(N)=O)n1 | -7.4% (inactive) |
| Clc1ccc2nc(CN3CCCCCC3)cn2c1 | -3.6% (inactive) |
| CCCOC(=O)Cc1n[nH]c(=O)[nH]c1=O | -2.4% (inactive) |
| CCc1nnc(NC(=O)C(=O)NCCOC(=O)c2ccccc2Cl)s1 | -14.4% (inactive) |
| Clc1ccc(Cn2ncc3c(NCCN4CCOCC4)ncnc32)cc1 | -10.2% (inactive) |
| CCCCC(=O)Nc1cccc(NC(=O)CC)c1 | -6.1% (inactive) |
| COC(=O)c1ccccc1NC(=O)c1cc2ncc(Br)cn2n1 | 1.3% (inactive) |
| O=C(c1cc2c(s1)CCCCC2)N1CCN(c2ncccn2)CC1 | -2.1% (inactive) |
| O=C(NCCN1CCCCCC1)c1ccc(CS(=O)(=O)c2ccc(Br)cc2)o1 | 4.3% (inactive) |
| COc1ccc(Cl)cc1C(=O)Nc1ccc(S(=O)(=O)N2CCCC2)cc1 | -12.1% (inactive) |
| Cc1ccc2c(Cl)cc(Cl)c(OCC(=O)NCc3ccco3)c2n1 | 56.5% (active) |
| Cc1ccc(-n2c(SCC(=O)N3CCCC3)nc3c(c2=O)SCC3)cc1 | 1% (inactive) |
| O=C(COC(=O)CCc1ccccc1)Nc1ncc(Cl)cc1Cl | 24.2% (inactive) |
| O=C1CC(Cc2ccccc2)C(=O)N1Cc1ccco1 (stereo unspecified) | 0% (inactive) |
| COc1cccc2c1C(=O)CC2NC(=O)C(F)(F)F (stereo unspecified) | -17.1% (inactive) |
| COc1cc2c(cc1OC)CN(C(C)C(=O)Nc1ccc(NC(C)=O)cc1)CC2 (stereo unspecified) | 2.9% (inactive) |
| Cc1nc(NC(=O)COC(=O)C(NC(=O)c2ccco2)C(C)C)c(Cl)cc1Cl (stereo unspecified) | 24.3% (inactive) |
| O=C(O)c1cccc(N2CCCC2)c1 | -2.4% (inactive) |
| CC(=O)c1c(C)[nH]c(C(=O)Nc2c(C)n(C)n(-c3ccccc3)c2=O)c1C | 1% (inactive) |

| Structure (SMILES) | displacement |
| --- | --- |
| COc1ccc(CNCC(O)(c2ccccc2)c2ccc(Cl)cc2)cc1 (stereo unspecified) | -0.9% (inactive) |
| COC(=O)c1cccc(NC(=O)CSc2nnc(C)n2Cc2ccccc2)c1 | -10.5% (inactive) |
| Cc1ccc(Cc2cnc(NC(=O)C3CCCO3)s2)cc1 (stereo unspecified) | 0.1% (inactive) |
| Cc1cc(C(=O)O)c(C)n1-c1ccccc1 | -1% (inactive) |
| C=CCn1c(C)cc(C(=O)CSc2nnc(NC(C)C)s2)c1C | -5.7% (inactive) |
| CCC1=NNc2cccc3c(OC)ccc1c23 | 83.6% (active) |
| O=C(Nc1ccc(N2CCOCC2)cc1)Nc1ccc(Cl)c(Cl)c1 | -11.1% (inactive) |
| O=C(OCC(=O)N1CCN(C(=O)c2ccco2)CC1)c1cc(-c2ccccc2)nc2ccccc12 | -78.6% (inactive) |
| Cc1nnc(NC(=O)NC(C)N2C(=O)C3C4C=CC(C4)C3C2=O)s1 (stereo unspecified) | -30.5% (inactive) |
| O=C(C[n+]1ccc(C(=O)N/N=C/c2ccc(Br)cc2)cc1)c1ccccc1 | 43.2% (inactive) |
| CN(C)c1ccc(C2N(c3ccc(F)cc3)C(=O)C3CCCN32)cc1 (stereo unspecified) | -12.2% (inactive) |
| Cc1c(N(C(=O)c2cc(=O)[nH]c3ccccc23)C(C)C)c(=O)n(-c2ccccc2)n1C | -10% (inactive) |
| CCn1c(SCC(=O)OC)nc2sc3c(c2c1=O)CCC3 | 46.6% (inactive) |
| COc1cc(-c2nnc(SCc3cc(=O)oc4cc(C)ccc34)o2)cc(OC)c1OC | -10.8% (inactive) |
| Cc1nnc(NC(=O)Cc2cccs2)s1 | 40.2% (inactive) |
| CN(C)S(=O)(=O)N(CC(=O)NCc1ccccc1)c1ccccc1 | 7.3% (inactive) |
| CN(C)S(=O)(=O)N(Cc1ccc(Br)cc1)c1ccccc1 | 0% (inactive) |
| Cc1cccc(C)c1NC(=O)CNc1ccccc1 | 0.2% (inactive) |
| O=C(O)C(Cc1ccccc1)N1C(=O)c2ccccc2C1=O (stereo unspecified) | 9.7% (inactive) |
| Cn1c2ccccc2c2c(C(=O)NCc3ccco3)cn(C3CCCCC3)c(=O)c21 | 11.7% (inactive) |
| Cc1nnc(SCC(=O)Nc2cccc(C(F)(F)F)c2)n1Cc1ccco1 | 4.7% (inactive) |
| Cc1ccc(CNC(=O)CCn2nc(-c3ccc(Cl)cc3)ccc2=O)cc1 | -8.8% (inactive) |
| COc1cc(-c2nnc(SCc3ccccc3Cl)o2)cc(OC)c1OC | -2.8% (inactive) |
| Nc1cc(N)nc(SCC(=O)c2ccccc2)n1 | -7.4% (inactive) |

| Structure (SMILES) | displacement |
| --- | --- |
| COc1cc(/C=C(/C#N)c2ccc(C)cc2)ccc1Oc1ccc([N+](=O)[O-])cn1 | -0.7% (inactive) |
| Cc1cccc(OCC(=O)Nc2ccc(N3CCN(S(C)(=O)=O)CC3)cc2)c1C | -12.3% (inactive) |
| CCCSc1nc(N)c2c3c(sc2n1)CN(C)CC3 | 26.6% (inactive) |
| O=[N+]([O-])c1ccc(-c2ccc(/C=N/c3c(-c4ccco4)nc4ccccn34)o2)cc1 | 7.3% (inactive) |
| CCCn1c(C)cc(-c2csc(N)n2)c1C | 10.4% (inactive) |
| CCCOc1ccc(Cc2nn3c(=O)/c(=C/c4ccco4)sc3nc2=O)cc1 | -5.7% (inactive) |
| c1coc(-c2nnc3sc(-c4cccs4)nn23)c1 | 4.7% (inactive) |
| O=C(N1CCOCC1)N1CCN(c2nc(-c3ccccc3)cs2)CC1 | -0.8% (inactive) |
| Cc1ccc(S(=O)(=O)N2CCN(C3CCN(Cc4ccccc4)CC3)CC2)cc1 | 6.6% (inactive) |
| COc1ccc2c3c(cccc13)N(C)N=C2C | 20.3% (inactive) |
| COC(=O)c1cccc(NC(=O)COC(=O)CSc2nc(C)cc(C)n2)c1 | -13.3% (inactive) |
| COCCCn1c2nc3ccccc3nc2c2c(=O)n(Cc3ccc(Cl)cc3)cnc21 | -3.8% (inactive) |
| CC1Cc2ccccc2N1C(=O)CSc1nc2cc3c(cc2cc1C#N)OCO3 (stereo unspecified) | 3.7% (inactive) |
| Cc1ccc(NC(=O)CN2CC(C)SC2=NC2CCCCC2)cc1 (stereo unspecified) | -0.9% (inactive) |
| O=C1CC(C(=O)O)S/C(=N\NC(=O)c2ccccc2)N1 (stereo unspecified) | 0% (inactive) |
| Nn1c(SCc2ccccc2)nnc1-c1ccco1 | -4.8% (inactive) |
| Cc1ccc(S(=O)(=O)NCCC(=O)NC2CCCC2)cc1 | 2% (inactive) |
| Cc1ccc(SCC(=O)Nc2ccc(-c3nnc(-c4ccco4)o3)cc2)cc1 | -9.5% (inactive) |
| O=C(CCC1CCCC1)N1CCN(S(=O)(=O)Cc2ccccc2)CC1 | -7.6% (inactive) |
| CC(C)CC(=O)c1c[nH]c(C(=O)NCCCn2ccnc2)c1 | 0% (inactive) |
| Cc1ccccc1C1CC(=O)NC2=C1C(=O)CCC2 (stereo unspecified) | -1.2% (inactive) |
| O=C(Nc1ccc(-c2nnc(-c3ccco3)o2)cc1)C(c1ccccc1)c1ccccc1 | 3.9% (inactive) |
| COc1cc(CCC(=O)OCC(=O)Nc2ncc(Cl)cc2Cl)cc(OC)c1OC | 32.6% (inactive) |
| Cc1c(C#N)c2ccccc2n1CC(=O)NC(C)c1ccccc1 (stereo unspecified) | 2.1% (inactive) |
